Results taken from paper PMC7862700, “An all-to-all approach to the identification of sequence-specific readers for epigenetic DNA modifications on cytosine”.

Assays:
Experiment in all cases: DAPPL (digital affinity profiling via proximity ligation, sequencing); 10 mM Tris-HCl pH 7.5, 50 mM NaCl, 1 mM DTT, 4% glycerol, room temperature, 30 min; GST-TFs on glutathione beads, 16-mer random dsDNA library, 0.1% formaldehyde crosslink after washing; high values mean tight binding
FLI1 = molecular target: T1, FLI1 (Homo sapiens, UniProt Q01543 1-452); conditions: protein: recombinant; tags: N-terminal GST; dsDNA, one strand shown
T1 sequence: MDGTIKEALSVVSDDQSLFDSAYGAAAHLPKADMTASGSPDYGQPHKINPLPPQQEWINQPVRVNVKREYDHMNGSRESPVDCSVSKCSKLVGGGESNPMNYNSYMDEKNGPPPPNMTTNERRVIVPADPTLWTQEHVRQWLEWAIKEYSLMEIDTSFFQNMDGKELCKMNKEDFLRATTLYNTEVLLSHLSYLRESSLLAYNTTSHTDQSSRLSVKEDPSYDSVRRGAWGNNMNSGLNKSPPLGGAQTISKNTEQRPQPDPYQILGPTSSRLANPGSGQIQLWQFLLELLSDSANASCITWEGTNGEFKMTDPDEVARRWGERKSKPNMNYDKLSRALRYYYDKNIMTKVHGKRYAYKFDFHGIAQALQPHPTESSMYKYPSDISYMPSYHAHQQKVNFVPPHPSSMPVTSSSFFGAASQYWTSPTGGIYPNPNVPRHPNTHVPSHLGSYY
Procedure, shortened: (§1)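 A tag-only sample was pooled with DNA-barcoded human transcription factors that had been expressed in yeast as GST fusions and captured on glutathione beads. The pools were incubated for 30 min at room temperature with 200 nmole of a random double-stranded 16-mer DNA library in Tris/NaCl/DTT/glycerol buffer, then washed, crosslinked with 0.1% formaldehyde, proximity-ligated (BsaI/T4 ligase, 1 h, 37 °C), PCR-amplified and sequenced on an Illumina NextSeq500. Binding signal is each hexamer's read frequency for a factor divided by its frequency for the tag-only sample.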

ELK1 = molecular target: T2, ELK1 (Homo sapiens, UniProt P19419 1-428); conditions: protein: recombinant; tags: N-terminal GST; dsDNA, one strand shown
T2 sequence: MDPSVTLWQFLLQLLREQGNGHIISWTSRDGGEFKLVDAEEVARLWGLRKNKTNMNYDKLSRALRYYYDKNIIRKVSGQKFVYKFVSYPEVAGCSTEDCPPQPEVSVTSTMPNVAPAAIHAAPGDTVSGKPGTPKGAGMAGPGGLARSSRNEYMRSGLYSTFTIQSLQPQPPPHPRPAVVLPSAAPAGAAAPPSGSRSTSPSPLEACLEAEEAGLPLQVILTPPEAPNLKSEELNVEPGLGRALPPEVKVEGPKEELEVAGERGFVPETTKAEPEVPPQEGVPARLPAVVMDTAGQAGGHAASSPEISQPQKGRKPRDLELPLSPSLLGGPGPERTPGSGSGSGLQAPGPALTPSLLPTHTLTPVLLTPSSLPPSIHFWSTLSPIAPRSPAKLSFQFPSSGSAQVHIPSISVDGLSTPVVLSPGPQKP
Procedure, shortened: as §1

GABPA = molecular target: T3, GABPA (Homo sapiens, UniProt Q06546 1-454); conditions: protein: recombinant; tags: N-terminal GST; dsDNA, one strand shown
T3 sequence: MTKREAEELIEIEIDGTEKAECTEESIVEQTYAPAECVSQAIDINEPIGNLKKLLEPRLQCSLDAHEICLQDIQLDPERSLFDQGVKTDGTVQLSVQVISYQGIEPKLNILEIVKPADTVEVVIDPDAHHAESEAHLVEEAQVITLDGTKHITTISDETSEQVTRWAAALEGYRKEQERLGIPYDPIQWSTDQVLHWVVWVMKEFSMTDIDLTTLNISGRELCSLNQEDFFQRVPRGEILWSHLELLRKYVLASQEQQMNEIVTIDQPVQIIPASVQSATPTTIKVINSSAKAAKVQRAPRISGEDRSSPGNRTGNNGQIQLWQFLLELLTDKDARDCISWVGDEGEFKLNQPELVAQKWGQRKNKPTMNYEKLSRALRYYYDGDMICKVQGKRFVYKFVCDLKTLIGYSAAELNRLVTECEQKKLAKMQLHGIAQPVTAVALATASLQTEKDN
Procedure, shortened: as §1

ERG = molecular target: T4, ERG (Homo sapiens, UniProt P11308 1-479); conditions: protein: recombinant; tags: N-terminal GST; dsDNA, one strand shown
T4 sequence: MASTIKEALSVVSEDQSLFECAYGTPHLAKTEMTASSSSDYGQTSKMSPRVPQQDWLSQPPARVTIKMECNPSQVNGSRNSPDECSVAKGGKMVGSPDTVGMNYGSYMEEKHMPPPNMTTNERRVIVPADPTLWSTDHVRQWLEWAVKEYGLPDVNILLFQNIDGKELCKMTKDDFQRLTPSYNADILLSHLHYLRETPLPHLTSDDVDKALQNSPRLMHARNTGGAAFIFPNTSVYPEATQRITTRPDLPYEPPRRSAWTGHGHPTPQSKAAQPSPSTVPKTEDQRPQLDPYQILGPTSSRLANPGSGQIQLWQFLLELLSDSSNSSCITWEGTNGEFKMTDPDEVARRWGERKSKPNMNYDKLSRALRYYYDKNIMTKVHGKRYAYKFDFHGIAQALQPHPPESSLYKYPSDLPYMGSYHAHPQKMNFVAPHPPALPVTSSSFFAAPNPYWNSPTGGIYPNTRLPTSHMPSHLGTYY
Procedure, shortened: as §1

ELF1 = ELF1 (Homo sapiens, UniProt P32519 1-619); conditions: protein: recombinant; tags: N-terminal GST; dsDNA, one strand shown
Procedure, shortened: as §1

EHF = molecular target: T5, EHF (Homo sapiens, UniProt Q9NZC4 1-300); conditions: protein: recombinant; tags: N-terminal GST; dsDNA, one strand shown
T5 sequence: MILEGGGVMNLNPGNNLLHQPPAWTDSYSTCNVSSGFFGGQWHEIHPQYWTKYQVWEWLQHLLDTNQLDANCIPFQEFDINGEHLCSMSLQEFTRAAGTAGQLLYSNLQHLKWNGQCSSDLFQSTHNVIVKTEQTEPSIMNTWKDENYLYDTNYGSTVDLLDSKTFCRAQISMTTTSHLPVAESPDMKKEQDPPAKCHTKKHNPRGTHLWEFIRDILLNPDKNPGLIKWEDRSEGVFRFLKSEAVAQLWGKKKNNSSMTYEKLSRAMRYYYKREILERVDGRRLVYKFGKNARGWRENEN
Procedure, shortened: as §1

SPI1 = SPI1 (Homo sapiens, UniProt P17947 1-270); conditions: protein: recombinant; tags: N-terminal GST; dsDNA, one strand shown
Procedure, shortened: as §1

SPIB = SPIB (Homo sapiens, UniProt Q01892 1-262); conditions: protein: recombinant; tags: N-terminal GST; dsDNA, one strand shown
Procedure, shortened: as §1

FEV = molecular target: T6, FEV (Homo sapiens, UniProt Q99581 1-238); conditions: protein: recombinant; tags: N-terminal GST; dsDNA, one strand shown
T6 sequence: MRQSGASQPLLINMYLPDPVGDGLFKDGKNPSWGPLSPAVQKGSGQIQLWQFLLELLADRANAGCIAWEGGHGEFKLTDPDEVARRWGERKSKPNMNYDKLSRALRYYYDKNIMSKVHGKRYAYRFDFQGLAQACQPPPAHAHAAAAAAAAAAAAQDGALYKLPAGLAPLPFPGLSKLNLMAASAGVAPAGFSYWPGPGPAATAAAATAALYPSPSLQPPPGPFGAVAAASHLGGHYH
Procedure, shortened: as §1

ETV5 = ETV5 (Homo sapiens, UniProt P41161 1-510); conditions: protein: recombinant; tags: N-terminal GST; dsDNA, one strand shown
Procedure, shortened: as §1

HSF1 = HSF1 (Homo sapiens, UniProt Q00613 1-529); conditions: protein: recombinant; tags: N-terminal GST; chain copies: 3; dsDNA, one strand shown
Procedure, shortened: as §1

ELF4 = ELF4 (Homo sapiens, UniProt Q99607 1-663); conditions: protein: recombinant; tags: N-terminal GST; dsDNA, one strand shown
Procedure, shortened: as §1

ELK4 = molecular target: T7, ELK4 (Homo sapiens, UniProt P28324-2 1-405); conditions: protein: recombinant; tags: N-terminal GST; dsDNA, one strand shown
T7 sequence: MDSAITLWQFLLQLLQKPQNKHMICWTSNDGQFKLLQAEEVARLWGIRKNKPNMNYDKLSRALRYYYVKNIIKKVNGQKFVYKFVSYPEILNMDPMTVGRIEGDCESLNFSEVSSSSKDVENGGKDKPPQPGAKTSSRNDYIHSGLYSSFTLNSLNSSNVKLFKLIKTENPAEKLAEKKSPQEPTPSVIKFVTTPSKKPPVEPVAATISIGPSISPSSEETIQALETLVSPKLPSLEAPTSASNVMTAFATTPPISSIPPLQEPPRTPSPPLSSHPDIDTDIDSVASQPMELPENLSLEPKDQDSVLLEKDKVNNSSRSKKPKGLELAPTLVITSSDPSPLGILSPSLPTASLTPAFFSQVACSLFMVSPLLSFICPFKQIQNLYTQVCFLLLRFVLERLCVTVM
Procedure, shortened: as §1

ETV2 = molecular target: T8, ETV2 (Homo sapiens, UniProt O00321 1-342); conditions: protein: recombinant; tags: N-terminal GST; dsDNA, one strand shown
T8 sequence: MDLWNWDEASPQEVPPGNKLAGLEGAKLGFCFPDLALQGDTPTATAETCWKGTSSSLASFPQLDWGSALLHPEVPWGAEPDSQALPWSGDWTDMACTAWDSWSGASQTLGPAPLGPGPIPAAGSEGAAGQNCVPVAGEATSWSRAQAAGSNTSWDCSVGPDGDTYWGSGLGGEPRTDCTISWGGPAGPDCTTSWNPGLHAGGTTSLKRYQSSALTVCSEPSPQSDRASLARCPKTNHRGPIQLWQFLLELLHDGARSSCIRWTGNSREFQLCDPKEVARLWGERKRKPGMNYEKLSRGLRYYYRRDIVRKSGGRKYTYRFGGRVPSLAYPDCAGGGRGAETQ
Procedure, shortened: as §1

CRX = CRX (Homo sapiens, UniProt O43186 1-299); conditions: protein: recombinant; tags: N-terminal GST; dsDNA, one strand shown
Procedure, shortened: as §1

ETV1 = ETV1 (Homo sapiens, UniProt P50549 1-477); conditions: protein: recombinant; tags: N-terminal GST; dsDNA, one strand shown
Procedure, shortened: as §1

ELF4, sequence (Q99607 whole entry): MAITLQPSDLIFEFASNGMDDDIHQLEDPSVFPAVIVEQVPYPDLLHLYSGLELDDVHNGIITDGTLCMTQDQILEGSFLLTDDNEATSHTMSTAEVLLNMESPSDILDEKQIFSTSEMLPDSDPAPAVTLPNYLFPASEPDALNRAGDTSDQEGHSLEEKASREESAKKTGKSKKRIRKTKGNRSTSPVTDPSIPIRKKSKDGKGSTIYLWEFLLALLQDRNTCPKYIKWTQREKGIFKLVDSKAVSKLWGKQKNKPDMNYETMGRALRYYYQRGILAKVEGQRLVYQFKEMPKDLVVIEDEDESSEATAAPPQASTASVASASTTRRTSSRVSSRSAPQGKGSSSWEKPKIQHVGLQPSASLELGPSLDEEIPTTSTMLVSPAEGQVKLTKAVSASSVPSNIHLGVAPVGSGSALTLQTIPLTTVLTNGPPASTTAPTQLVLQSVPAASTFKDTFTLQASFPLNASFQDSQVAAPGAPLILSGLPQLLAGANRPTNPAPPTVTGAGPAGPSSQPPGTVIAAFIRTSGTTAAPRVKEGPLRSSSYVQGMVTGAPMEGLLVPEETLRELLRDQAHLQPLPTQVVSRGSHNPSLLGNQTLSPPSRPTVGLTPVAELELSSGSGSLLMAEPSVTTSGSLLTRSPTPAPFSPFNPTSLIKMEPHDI
ETV5, sequence (P41161 whole entry): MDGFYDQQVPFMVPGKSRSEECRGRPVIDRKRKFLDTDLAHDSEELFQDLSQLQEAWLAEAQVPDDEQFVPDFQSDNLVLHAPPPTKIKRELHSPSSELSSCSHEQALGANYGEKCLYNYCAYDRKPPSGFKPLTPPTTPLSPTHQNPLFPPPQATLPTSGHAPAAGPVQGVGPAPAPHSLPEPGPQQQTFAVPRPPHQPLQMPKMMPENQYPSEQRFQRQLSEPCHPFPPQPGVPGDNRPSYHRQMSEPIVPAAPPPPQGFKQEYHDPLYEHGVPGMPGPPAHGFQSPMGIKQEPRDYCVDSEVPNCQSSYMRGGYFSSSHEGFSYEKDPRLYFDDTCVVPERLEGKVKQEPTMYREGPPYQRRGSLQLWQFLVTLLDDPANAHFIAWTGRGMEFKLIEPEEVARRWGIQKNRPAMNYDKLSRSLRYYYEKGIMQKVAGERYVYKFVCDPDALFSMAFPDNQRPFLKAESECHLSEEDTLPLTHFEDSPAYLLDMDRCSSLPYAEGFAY
ELF1, sequence (P32519 whole entry): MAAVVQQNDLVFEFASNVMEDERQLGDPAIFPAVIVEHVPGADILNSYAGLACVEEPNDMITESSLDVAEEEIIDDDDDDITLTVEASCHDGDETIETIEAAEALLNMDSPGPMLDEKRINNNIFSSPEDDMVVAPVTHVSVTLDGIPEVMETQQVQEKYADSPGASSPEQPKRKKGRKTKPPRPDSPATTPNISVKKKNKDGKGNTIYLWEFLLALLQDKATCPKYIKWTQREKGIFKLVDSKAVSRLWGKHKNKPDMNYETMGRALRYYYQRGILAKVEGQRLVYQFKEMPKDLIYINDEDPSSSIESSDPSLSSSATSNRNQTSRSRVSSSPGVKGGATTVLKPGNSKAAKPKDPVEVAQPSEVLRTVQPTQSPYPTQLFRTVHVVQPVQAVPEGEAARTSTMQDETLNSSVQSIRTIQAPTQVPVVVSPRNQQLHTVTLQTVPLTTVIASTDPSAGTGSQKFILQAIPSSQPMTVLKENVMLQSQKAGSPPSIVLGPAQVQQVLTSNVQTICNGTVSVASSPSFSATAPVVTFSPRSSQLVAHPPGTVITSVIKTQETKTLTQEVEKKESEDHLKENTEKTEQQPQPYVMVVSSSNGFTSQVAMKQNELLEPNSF
SPIB, sequence (Q01892 whole entry): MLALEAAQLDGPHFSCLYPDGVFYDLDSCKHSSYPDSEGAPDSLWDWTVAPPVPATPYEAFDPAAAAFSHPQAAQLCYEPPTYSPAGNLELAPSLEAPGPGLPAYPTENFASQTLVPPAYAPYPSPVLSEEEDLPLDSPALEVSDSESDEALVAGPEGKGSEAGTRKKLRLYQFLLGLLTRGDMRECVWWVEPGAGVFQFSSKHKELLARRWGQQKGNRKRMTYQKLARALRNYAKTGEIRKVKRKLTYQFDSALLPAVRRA
ETV1, sequence (P50549 whole entry): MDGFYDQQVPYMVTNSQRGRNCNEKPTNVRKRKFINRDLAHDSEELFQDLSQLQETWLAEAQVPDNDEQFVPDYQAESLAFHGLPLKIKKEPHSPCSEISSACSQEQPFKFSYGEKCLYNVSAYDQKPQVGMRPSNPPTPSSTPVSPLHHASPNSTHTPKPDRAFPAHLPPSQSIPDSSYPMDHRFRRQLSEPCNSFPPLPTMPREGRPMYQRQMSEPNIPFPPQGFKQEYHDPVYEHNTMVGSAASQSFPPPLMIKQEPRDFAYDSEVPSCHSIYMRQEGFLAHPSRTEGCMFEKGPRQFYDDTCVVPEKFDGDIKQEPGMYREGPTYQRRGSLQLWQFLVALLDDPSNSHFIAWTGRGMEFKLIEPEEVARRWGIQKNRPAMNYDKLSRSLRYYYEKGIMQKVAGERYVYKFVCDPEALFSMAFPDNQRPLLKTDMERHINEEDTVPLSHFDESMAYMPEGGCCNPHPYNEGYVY
HSF1, sequence (Q00613 whole entry): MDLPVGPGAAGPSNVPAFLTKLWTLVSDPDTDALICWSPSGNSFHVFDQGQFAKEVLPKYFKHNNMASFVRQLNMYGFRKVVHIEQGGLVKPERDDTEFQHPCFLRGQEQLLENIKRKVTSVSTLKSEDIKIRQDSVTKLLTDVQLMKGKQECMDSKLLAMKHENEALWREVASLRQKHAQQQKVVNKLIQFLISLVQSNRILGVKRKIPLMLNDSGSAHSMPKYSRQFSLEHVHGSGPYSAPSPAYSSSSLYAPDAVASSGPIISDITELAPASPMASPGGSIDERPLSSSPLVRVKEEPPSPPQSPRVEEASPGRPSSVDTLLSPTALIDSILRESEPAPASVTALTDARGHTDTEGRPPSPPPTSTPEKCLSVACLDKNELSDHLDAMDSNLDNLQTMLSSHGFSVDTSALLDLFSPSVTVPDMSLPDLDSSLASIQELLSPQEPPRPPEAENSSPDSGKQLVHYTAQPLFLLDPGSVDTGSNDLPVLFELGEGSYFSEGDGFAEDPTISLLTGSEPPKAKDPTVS
CRX, sequence (O43186 whole entry): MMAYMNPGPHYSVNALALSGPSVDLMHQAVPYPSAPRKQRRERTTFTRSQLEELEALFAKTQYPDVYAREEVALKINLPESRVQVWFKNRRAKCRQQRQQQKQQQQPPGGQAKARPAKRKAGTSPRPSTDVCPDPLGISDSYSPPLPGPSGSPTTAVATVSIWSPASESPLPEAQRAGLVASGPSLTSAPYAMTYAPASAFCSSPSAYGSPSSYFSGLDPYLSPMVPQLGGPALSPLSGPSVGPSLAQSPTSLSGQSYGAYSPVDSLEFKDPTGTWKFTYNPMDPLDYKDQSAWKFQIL

Sequence: GGTATA
- binding signal (FLI1): 1.04 fold enrichment (6-mer frequency, TF over GST control)
- binding signal (ELK1): 1.16 fold enrichment (6-mer frequency, TF over GST control)
- binding signal (GABPA): 1.02 fold enrichment (6-mer frequency, TF over GST control)
- binding signal (ERG): 1.05 fold enrichment (6-mer frequency, TF over GST control)
- binding signal (ELF1): 1.09 fold enrichment (6-mer frequency, TF over GST control)
- binding signal (EHF): 1.11 fold enrichment (6-mer frequency, TF over GST control)
- binding signal (SPI1): 1.07 fold enrichment (6-mer frequency, TF over GST control)
- binding signal (SPIB): 1.06 fold enrichment (6-mer frequency, TF over GST control)
- binding signal (FEV): 1.08 fold enrichment (6-mer frequency, TF over GST control)
- binding signal (ETV5): 1.1 fold enrichment (6-mer frequency, TF over GST control)
- binding signal (HSF1): 1.08 fold enrichment (6-mer frequency, TF over GST control)
- binding signal (ELF4): 1.08 fold enrichment (6-mer frequency, TF over GST control)
- binding signal (ELK4): 1.1 fold enrichment (6-mer frequency, TF over GST control)
- binding signal (ETV2): 1.05 fold enrichment (6-mer frequency, TF over GST control)
- binding signal (CRX): 1.02 fold enrichment (6-mer frequency, TF over GST control)
- binding signal (ETV1): 1.11 fold enrichment (6-mer frequency, TF over GST control)
